Among the data in PubChem BioAssay (NCI) are growth values, retold here.

Holding throughout (experiment): NCI-60 one-dose screen, 48 h (100 = growth as untreated, 0 = no growth, -100 = all killed)
One test has as its system HCT-15 colon. To be noted: 10 µM unless noted.
In the next test the test system is HT29 colon. The conditions noted are these: 10 µM unless noted.
The next test concerns SNB-19 CNS. The conditions noted are these: 10 µM unless noted.
Another test has as its system U251 CNS. To be noted: 10 µM unless noted.
The subject of another test is PC-3 prostate. To be noted: 10 µM unless noted.
The test system of the next test is SK-MEL-5 melanoma. To be noted: 10 µM unless noted.
The subject of the next test is UACC-62 melanoma. The conditions noted are these: 10 µM unless noted.
Another test concerns LOX IMVI melanoma. The conditions noted are these: 10 µM.
The subject of a further test is SK-MEL-28 melanoma. To be noted: 10 µM unless noted.
A further test deals with SK-MEL-2 melanoma. To be noted: 10 µM unless noted.
For a further test, the system named is EKVX NSCLC. To be noted: 10 µM unless noted.
A further test relates to SN12C renal. To be noted: 10 µM unless noted.
The next test has as its system UO-31 renal. The conditions noted are these: 10 µM unless noted.
The subject of another test is TK-10 renal. To be noted: 10 µM unless noted.
The next test has as its system ACHN renal. The conditions noted are these: 10 µM unless noted.
In a further test the test system is CAKI-1 renal. To be noted: 10 µM unless noted.
In another test the test system is A498 renal. To be noted: 10 µM unless noted.
The test system of a further test is CCRF-CEM leukemia. To be noted: 10 µM unless noted.
In another test the test system is MOLT-4 leukemia. To be noted: 10 µM unless noted.
A further test relates to SNB-75 CNS. The conditions noted are these: 10 µM unless noted.

The structures appear in SMILES notation. This is part of a sample that, as a whole, favours compounds with a hit. Of some 83,000 tested, about 20% had one in any assay.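 Percent growth is the endpoint: 0 to 100 indicates growth inhibition (40 means 60% inhibition), 0 means no net growth, and negative values indicate cell death.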 Values without a mark were called inactive. Activity calls are given as the source filed them. Rule for the calls: active = growth percent below 10; inactive = the rest.

Consider `CCCn1cc(-c2nc(Nc3ccc(C(=O)NCCCCNc4cccc5c4C(=O)N(C4CCC(=O)NC4=O)C5=O)cc3)nc3[nH]ccc23)cn1` (centres undefined), for which the growth in the test on HCT-15 colon was 40.1%; with HT29 colon, 28.1%; in the test on SNB-19 CNS it was 23.4%; with U251 CNS, 54.1%; in the test with PC-3 prostate, 3.62% (active); in the test on SK-MEL-5 melanoma, 15.8%. Besides, the growth with UACC-62 melanoma was 74.6%; in the test with LOX IMVI melanoma, 90.5%; with SK-MEL-28 melanoma, 59.3%; with SK-MEL-2 melanoma, 10.4%; in the test on EKVX NSCLC it was 54.4%; in the test on SN12C renal it was 12.3%. The growth is 73.9% with UO-31 renal; 59.1% with TK-10 renal; 75.7% in the test with ACHN renal; 27.3% with CAKI-1 renal; -2.58% (active) in the test on A498 renal; -15.1% (active) in the test with CCRF-CEM leukemia. The growth in the test on MOLT-4 leukemia is -37.9% (active).
For the compound `Cc1ccc(Cc2cnc(NC(=O)c3ccc(/C=C4\SC(=S)N(C)C4=O)cc3)s2)cc1`, the growth in the test with HCT-15 colon is 18.7%; in the test on HT29 colon, 23.8%; in the test with SNB-19 CNS, 53.8%; with U251 CNS, 62.3%; in the test on PC-3 prostate, 37.3%; with SK-MEL-5 melanoma it was 19.4%. Also, the growth with UACC-62 melanoma is 25.1%; in the test on LOX IMVI melanoma, 34.3%; in the test with SK-MEL-28 melanoma, 42.1%; in the test with SK-MEL-2 melanoma, 25.6%; in the test with EKVX NSCLC, 60%; in the test on SN12C renal it was 30.8%. For the same compound, the growth in the test on UO-31 renal was 37.7%; in the test with TK-10 renal it was 61.5%; in the test with ACHN renal, 31.1%; in the test on CAKI-1 renal, 38.4%; in the test on A498 renal, 107%; in the test on CCRF-CEM leukemia, 32.3%. Moreover, in the test with MOLT-4 leukemia, the growth was 24.1%.
For the compound `Cc1ccc(C(=O)CSc2nc3ccc(C)cc3c(=O)n2-c2ccc(F)cc2)cc1`, the growth in the test with HCT-15 colon is 84.6%; in the test on HT29 colon, 72.5%; in the test on SNB-75 CNS it was 7.91% (active); in the test on U251 CNS, 28.7%; in the test on PC-3 prostate, 74%; with SK-MEL-5 melanoma, 72%. Also, the growth is 86.1% in the test on UACC-62 melanoma; 72.9% in the test with LOX IMVI melanoma; 88.1% in the test with SK-MEL-28 melanoma; 116% in the test on SK-MEL-2 melanoma; 43.8% with UO-31 renal; 56.3% in the test with TK-10 renal. For the same compound, the growth was 19.3% with ACHN renal; 53% in the test on CAKI-1 renal; 19.6% in the test on A498 renal; 88% in the test with CCRF-CEM leukemia; 93.2% in the test on MOLT-4 leukemia.
As to `CCCCSc1nc(NCCc2c[nH]c3ccccc23)c(C#N)c(-c2ccc(OC)cc2)n1`, the growth with HCT-15 colon is 24.9%; in the test on HT29 colon it was 25.1%; in the test with SNB-75 CNS it was 65.4%; in the test with U251 CNS it was 55.2%; in the test on PC-3 prostate it was 23.2%; in the test with SK-MEL-5 melanoma, 46.2%. Also, the growth was 71.2% with UACC-62 melanoma; 37.7% in the test on LOX IMVI melanoma; 75.8% with SK-MEL-28 melanoma; 76.6% in the test with SK-MEL-2 melanoma; 59.3% in the test on UO-31 renal; 102% in the test with TK-10 renal. Also, the growth with ACHN renal was 66.6%; in the test on CAKI-1 renal, 53.6%; in the test with A498 renal it was 103%; in the test on CCRF-CEM leukemia, 27.8%; with MOLT-4 leukemia, 26.3%.
In the case of `CN(C)c1ccnc(CNCCSC2(c3ccc(C(F)(F)F)cc3)c3ccccc3CCc3ccccc32)c1`, the growth was -82.8% (active) with HCT-15 colon; -65.9% (active) in the test on HT29 colon; -2.6% (active) in the test with SNB-75 CNS; -94.9% (active) in the test on U251 CNS; -35.3% (active) with PC-3 prostate; -99.6% (active) with SK-MEL-5 melanoma. Besides, the growth in the test with UACC-62 melanoma was -5.98% (active); in the test with LOX IMVI melanoma, -98.1% (active); with SK-MEL-28 melanoma it was -81.7% (active); in the test with SK-MEL-2 melanoma, -37.6% (active); in the test with EKVX NSCLC it was -25.3% (active); with UO-31 renal, 1.7% (active). Also, the growth with ACHN renal was -12.1% (active); in the test on CAKI-1 renal, -0.905% (active); with A498 renal, -4.68% (active); with CCRF-CEM leukemia, -43.6% (active); with MOLT-4 leukemia it was -20.9% (active).
As to `CCOC(=O)/C=C/c1cccc2c1C(=O)NC(C)(c1cc3cc(Cl)ccc3oc1=O)N2` (centres undefined), the growth with HCT-15 colon is 20.9%; in the test on HT29 colon, 32.5%; in the test on SNB-19 CNS, 33.8%; with U251 CNS it was 33.9%; in the test with PC-3 prostate it was 17.4%; in the test with SK-MEL-5 melanoma, 10.2%. Moreover, the growth was 13.4% in the test with UACC-62 melanoma; 22.2% in the test with LOX IMVI melanoma; 53.9% in the test on SK-MEL-28 melanoma; 7.1% (active) with SK-MEL-2 melanoma; 31.8% in the test with EKVX NSCLC; 31.5% with SN12C renal. The growth in the test with UO-31 renal is 11.7%; with TK-10 renal, 46.2%; in the test with ACHN renal, 10%; in the test with CAKI-1 renal it was 10.5%; in the test with A498 renal it was 30.3%; in the test on CCRF-CEM leukemia, 37.4%. Further, the growth in the test with MOLT-4 leukemia was 4.75% (active).
Turning to `COc1ccc(-c2nc(SCC(C)C)nc(NCCc3c[nH]c4ccccc34)c2C#N)cc1`, the growth is 29.4% with HCT-15 colon; 35% in the test on HT29 colon; 74.1% in the test with SNB-75 CNS; 40.7% in the test on U251 CNS; 24% in the test on PC-3 prostate; 37.2% in the test with SK-MEL-5 melanoma. For the same compound, the growth in the test with UACC-62 melanoma is 76.2%; in the test with LOX IMVI melanoma, 46.1%; in the test on SK-MEL-28 melanoma, 71.5%; in the test with SK-MEL-2 melanoma, 80.9%; in the test with EKVX NSCLC, 40.5%; with UO-31 renal, 57.2%. The growth with TK-10 renal is 120%; with ACHN renal, 69.5%; in the test on A498 renal, 97.4%; in the test on CCRF-CEM leukemia, 36.2%; in the test with MOLT-4 leukemia it was 40.4%.
Consider `CN(C)CCOc1ccc(C(=O)C2[C@H](c3ccc(Cl)cc3)[C@@H](c3ccccc3)NC23C(=O)Nc2ccc(Br)cc23)cc1` (some centres undefined), for which the growth in the test with HCT-15 colon is -81.5% (active); with HT29 colon, -85.7% (active); in the test on SNB-19 CNS it was 54.1%; in the test with U251 CNS, -93.2% (active); with PC-3 prostate, -3.48% (active); in the test with SK-MEL-5 melanoma it was -16.1% (active). The growth in the test on UACC-62 melanoma is 43.3%; in the test with LOX IMVI melanoma it was -100% (active); in the test on SK-MEL-28 melanoma, 37.6%; in the test on SK-MEL-2 melanoma, 54.1%; in the test with EKVX NSCLC it was 12.3%; in the test with SN12C renal, 7.21% (active). Moreover, the growth with UO-31 renal is 32.8%; with TK-10 renal, 90.2%; with ACHN renal it was -27.9% (active); in the test on CAKI-1 renal, 18.5%; with A498 renal, 96%; in the test with CCRF-CEM leukemia, 43.9%. Moreover, the growth with MOLT-4 leukemia is -52.3% (active).
